The entries come from a sample that favours hits as a whole.
PI4K2A inh – qHTS for small molecular inhibitors of PI4K2A. Phosphatidylinositol 4-kinase type 2-alpha (Homo sapiens), Q9BTU6. purified PI4K2A, ADP-Glo luminescence, 1 h; stronger effect = lower value. activity change, negative = inhibition, % at 76.9 µM. actives 0.13% (n = 420,000); in the data active = activity change below about -50%; inconclusive = mostly about -30% to -49%
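ADP-Glo luminescence measured ADP generated by PI4K2A enzyme (4 ug/mL before mixing) with 1.2 mM PI substrate (pre-mix) and 300 microM ATP (pre-mix). Tris pH7.5 buffer with MgCl2, Triton X-100; 1 h reaction at ambient temperature.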
PI5P4K alpha inh – qHTS for Inhibitors of phosphatidylinositol 5-phosphate 4-kinase (PI5P4K); PI5P4Kalpha enzyme, ADP-Glo luminescence, 60 min; stronger effect = lower value; max response, %; actives 1.2% (n = 330,000); AID 652105, 2013; active = max response of -50% or lower; inconclusive = between -30% and -50%; inactive = -30% or higher; note: value at the top dose of about 77 µM
Target sequence (P48426 whole entry, looked up): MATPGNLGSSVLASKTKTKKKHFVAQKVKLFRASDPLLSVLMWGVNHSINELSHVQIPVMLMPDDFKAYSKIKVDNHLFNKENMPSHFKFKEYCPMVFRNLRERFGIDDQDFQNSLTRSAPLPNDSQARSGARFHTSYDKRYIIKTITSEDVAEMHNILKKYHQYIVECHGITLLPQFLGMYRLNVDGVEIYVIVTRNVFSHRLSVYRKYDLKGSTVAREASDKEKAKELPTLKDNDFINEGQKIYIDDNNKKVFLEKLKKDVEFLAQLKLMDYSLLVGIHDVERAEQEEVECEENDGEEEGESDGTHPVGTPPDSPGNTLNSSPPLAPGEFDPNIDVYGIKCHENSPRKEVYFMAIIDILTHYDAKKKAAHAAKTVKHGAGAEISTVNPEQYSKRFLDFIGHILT
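Human PI5P4Kalpha with substrate in 0.038 M HEPES pH 7.4, 0.28 mM EGTA, 0.1% CHAPS, 5% DMSO; reaction started with 5 microM ATP (final), 60 min at room temperature. ADP formed read by ADP-Glo luminescence.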
Tb PFK inh-1 – qHTS Assay to Find Inhibitors of T. brucei phosphofructokinase | Potency, µM (doses to about 57.5 µM), actives largely listed as inhibitors | T. brucei PFK, ADP-Glo luminescence | ATP-dependent 6-phosphofructokinase (Trypanosoma brucei brucei), O15648 | AID 485367, 2010 | actives 0.17% (n = 330,000); note: nearly all actives have a fitted effect of over 60% in size
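ADP-Glo luminescence quantified ADP after 45 min at room temperature, with 1.25 nM T. brucei PFK, 0.1 mM ATP and 0.5 mM fructose-6-phosphate in pH 8.0 TEA buffer. qHTS titrations up to 57 µM; curves classified by quality.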
Tb PGK inh – qHTS Assay to Find Inhibitors of Phosphoglycerate Kinase. Phosphoglycerate kinase, glycosomal (Trypanosoma brucei brucei), P07378. PGK/GAPDH coupled, Kinase-Glo luminescence, 60 min. Potency, µM (titrated, usually from 57.5 µM), usual class: inhibitors. actives 0.043% (n = 380,000). AID 602233, 2012; note: nearly all actives have a fitted effect of over 60% in size
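Luminescent ATP detection (Kinase-Glo Plus) follows a 60-minute room-temperature incubation, with wells lacking PGK as controls. Buffer: 100 mM TEA (pH 7.6), 5 mM MgCl2, 0.01% Tween-20. Coupling enzyme GAPDH (100 nM final) supplies unstable 1,3-BPG in-well.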
Pin1 inh – qHTS Assay to Find Inhibitors of Pin1; AID 504891, 2011; Potency, µM (series often up to 115 µM), actives largely listed as inhibitors; actives 0.009% (n = 390,000); Pin1 FP peptide displacement, HiFluor488, 10 min; Peptidyl-prolyl cis-trans isomerase NIMA-interacting 1 (Homo sapiens), Q13526; active = well fitted inhibition curve with a large enough effect in the polarisation, with a control signal flat, not every such curve was filed as active; inconclusive = small, poorly fitted or top-dose-only effect, or effect the other way, or a change in a side signal; inactive = no such curve, though single readings can be large or run the other way; the % refers to the polarisation
Target sequence (Q13526 whole entry, looked up): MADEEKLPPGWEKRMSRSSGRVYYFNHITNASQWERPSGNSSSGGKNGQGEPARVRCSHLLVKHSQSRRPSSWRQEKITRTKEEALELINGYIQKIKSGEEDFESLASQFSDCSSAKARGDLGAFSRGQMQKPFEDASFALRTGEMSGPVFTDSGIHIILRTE
TbPFK ATP – Tb PFK orthogonal confirmatory assay using ATP depletion (Kinase-Glo Plus) as an alternative measure of Tb PFK activity: Hit Validation; shares compounds with Tb PFK inh-1; Tb PFK enzyme, ATP depletion, Kinase-Glo Plus luminescence; Potency, µM (top dose mostly 57.5 µM); actives 47% (n = 1,100); AID 504636, 2011; calls by dose curve; note: nearly all actives have a fitted effect of over 60% in size
Tb PFK inh-2 – Inhibitors of T. brucei phosphofructokinase: Hit Validation; shares compounds with Tb PFK inh-1; purified T. brucei PFK, ADP-Glo luminescence, 45 min; Potency, µM (titrated, usually from 57.5 µM), most hits filed as inhibitors; actives 41% (n = 1,100); note: nearly all actives have a fitted effect of over 60% in size
Large screens that a line does not name were inactive (follow-up assays come after a bar, where shown). Unless noted, calls come from the whole dose curve; as a rule, active = well fitted curve in the direction sought with a large enough effect; inconclusive = small, poorly fitted or top-dose-only effect, or another doubt; inactive = no such curve, though single readings can be large; an effect the other way counts as inactive or inconclusive.

COC(=O)C1=C(c2cccc(C#N)c2)C[C@@H]2CC[C@H]1N2C(=O)N1CCc2cc(OC)c(OC)cc2C1	none
Oc1cc2c(cc1O)[C@@H](c1ccccc1)CNCC2	Tb PFK inh-1 12µM | TbPFK ATP 1.9µM | Tb PFK inh-2 4.78µM
Cc1cc(NC(=O)C(Cl)(Cl)Cl)no1	none
CC(=O)N1CCN(c2ccc(NC(=O)c3ccc(Cl)c([N+](=O)[O-])c3)cc2)CC1	Tb PFK inh-1 inconclusive | TbPFK ATP inconclusive | Tb PFK inh-2 30.1µM
CC1=NOC(=O)/C1=C/c1ccc(N(C)C)cc1	Tb PFK inh-1 15.1µM, Pin1 inh inconclusive (no result: PI5P4K alpha inh) | TbPFK ATP inconclusive | Tb PFK inh-2 13.5µM
CCS(=O)(=O)C(C)(C)S(=O)(=O)CC	none (no result: PI5P4K alpha inh, Tb PFK inh-1, Tb PGK inh, Pin1 inh)
Cc1c(Br)c([N+](=O)[O-])nn1CC(=O)Nc1ccc(CC#N)cc1	Tb PFK inh-1 inconclusive (no result: PI4K2A inh, PI5P4K alpha inh, Tb PGK inh, Pin1 inh) | TbPFK ATP inconclusive | Tb PFK inh-2 inconclusive
O=C(NCc1ccc(F)cc1)C(=O)NCC1CCCN1S(=O)(=O)c1ccccc1 (stereo not drawn)	Tb PFK inh-1 inconclusive | TbPFK ATP 24µM | Tb PFK inh-2 inconclusive
CCOC(=O)NC(O)C(Cl)(Cl)Cl (stereo not drawn)	none (no result: PI5P4K alpha inh, Tb PFK inh-1, Tb PGK inh, Pin1 inh)
CS(=O)(=O)Nc1ccccc1C(=O)OCC(=O)N1CCC(c2ccccc2)=N1	Tb PFK inh-1 inconclusive | TbPFK ATP inconclusive | Tb PFK inh-2 inconclusive
C=CCSC1=N/C(=C\C=C\c2ccco2)C(=O)S1	PI5P4K alpha inh -63.2, Tb PFK inh-1 16.9µM, Tb PGK inh inconclusive | TbPFK ATP inconclusive | Tb PFK inh-2 inconclusive
O=C(Nc1ccc2c(c1)OCO2)c1cccn(Cc2cccc([N+](=O)[O-])c2)c1=O	none (no result: PI5P4K alpha inh, Tb PFK inh-1)
CCCC12CN3CC(C)(CN(C1)C3c1ccccn1)C2=O (stereo not drawn)	none (no result: PI5P4K alpha inh, Tb PFK inh-1)
Clc1ccc(N2CC3CCC(C2)N3)nn1	none (no result: PI5P4K alpha inh, Tb PFK inh-1, Tb PGK inh, Pin1 inh)
CS(=O)(=O)NNC(=O)c1cc2cc3ccccc3nc2s1	Tb PFK inh-1 inconclusive | TbPFK ATP inactive | Tb PFK inh-2 inactive
CCN(CC)C(=O)c1ccc(N2C(=O)C3CC=C(Cl)CC3C2=O)cc1 (stereo not drawn)	none
O=C1C2CC=C(Cl)CC2C(=O)N1CCCCCCN1C(=O)C2CC=C(Cl)CC2C1=O (stereo not drawn)	Tb PFK inh-1 inconclusive (no result: PI5P4K alpha inh, Tb PGK inh, Pin1 inh) | TbPFK ATP inconclusive | Tb PFK inh-2 inconclusive
COc1ccc(S(=O)(=O)NNC(=O)c2cc3cc4ccccc4nc3s2)cc1	Tb PFK inh-1 inconclusive, Pin1 inh inconclusive | TbPFK ATP inactive | Tb PFK inh-2 inconclusive
CCCN1CCc2cc(O)cc3c2[C@H]1Cc1ccc(O)c(O)c1-3	PI5P4K alpha inh inconclusive, Pin1 inh inconclusive (no result: Tb PFK inh-1)
CCOC(=O)c1c(NC(=O)COC(=O)c2ccc(NC(=O)CC#N)cc2)sc(C(=O)NC)c1C	PI5P4K alpha inh inconclusive, Tb PFK inh-1 0.85µM | TbPFK ATP 6µM | Tb PFK inh-2 6.7µM
O=C(COc1ccccc1F)Nc1ccc(S(=O)(=O)Nc2nccs2)cc1	Tb PFK inh-1 4.78µM | TbPFK ATP 2.13µM | Tb PFK inh-2 6.01µM
O=C(CO)C(O)C(O)C(O)CO (stereo not drawn)	PI5P4K alpha inh inconclusive, Pin1 inh inconclusive
CN1CCc2cc(O)c(O)cc2C(c2ccccc2)C1 (stereo not drawn)	Tb PFK inh-1 inconclusive | TbPFK ATP inconclusive | Tb PFK inh-2 inconclusive
COc1ccccc1N1CCN(C(=O)C(C)CS(=O)(=O)c2ccc3c(c2)NC(=O)CS3)CC1 (stereo not drawn)	Tb PFK inh-1 24µM, Tb PGK inh inconclusive | TbPFK ATP 6µM | Tb PFK inh-2 inconclusive
CC(C)(C)CC(=O)Nc1cc(S(=O)(=O)N2CCOCC2)ccc1N1CCCC1	Tb PFK inh-1 inconclusive | TbPFK ATP inactive | Tb PFK inh-2 inconclusive

Source: PubChem (National Center for Advancing Translational Sciences (NCATS))
